# PubChem BioAssay (EPA / NIEHS)
# Inconclusive results are not listed. The source made the active and inactive calls. Rule for the calls: active = hit-call score of the fitted dose curve at least 0.9, where 1 is the maximum; inconclusive = response in the unintended direction; inactive = score below 0.9.
# Legend:
# [1] = target: human Caspase 2 (CASP2), CASP2 (gene 835) (UniProt P42575); assay: NVS_ENZ_hCASP2: NovaScreen (NVS) Enzymatic Assay for human Caspase 2 (CASP2) (AID 2283135)
# Summary of the method: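 Single-point duplicate testing at 25 uM preceded concentration series topping at 50 uM. Activity of the recombinant E. coli-derived protease was followed by fluorescent substrate cleavage 1 h post-dosing, relative to DMSO.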
# [2] = target: Voltage-dependent N-type calcium channel subunit alpha-1B (Rattus norvegicus) (UniProt Q02294); assay: NVS_IC_rCaChN: NovaScreen (NVS) Ion Channel Assay for rat Calcium Channel, Type N (CaChN) (AID 2283317)
# [3] = target: human Fibroblast Growth Factor Receptor 1 (FGFR1), FGFR1 (gene 2260) (UniProt P11362); assay: NVS_ENZ_hFGFR1: NovaScreen (NVS) Enzymatic Assay for human Fibroblast Growth Factor Receptor 1 (FGFR1) (AID 2283159)
# Chain of human Fibroblast Growth Factor Receptor 1 (FGFR1), FGFR1 (gene 2260) (P11362 whole entry, looked up): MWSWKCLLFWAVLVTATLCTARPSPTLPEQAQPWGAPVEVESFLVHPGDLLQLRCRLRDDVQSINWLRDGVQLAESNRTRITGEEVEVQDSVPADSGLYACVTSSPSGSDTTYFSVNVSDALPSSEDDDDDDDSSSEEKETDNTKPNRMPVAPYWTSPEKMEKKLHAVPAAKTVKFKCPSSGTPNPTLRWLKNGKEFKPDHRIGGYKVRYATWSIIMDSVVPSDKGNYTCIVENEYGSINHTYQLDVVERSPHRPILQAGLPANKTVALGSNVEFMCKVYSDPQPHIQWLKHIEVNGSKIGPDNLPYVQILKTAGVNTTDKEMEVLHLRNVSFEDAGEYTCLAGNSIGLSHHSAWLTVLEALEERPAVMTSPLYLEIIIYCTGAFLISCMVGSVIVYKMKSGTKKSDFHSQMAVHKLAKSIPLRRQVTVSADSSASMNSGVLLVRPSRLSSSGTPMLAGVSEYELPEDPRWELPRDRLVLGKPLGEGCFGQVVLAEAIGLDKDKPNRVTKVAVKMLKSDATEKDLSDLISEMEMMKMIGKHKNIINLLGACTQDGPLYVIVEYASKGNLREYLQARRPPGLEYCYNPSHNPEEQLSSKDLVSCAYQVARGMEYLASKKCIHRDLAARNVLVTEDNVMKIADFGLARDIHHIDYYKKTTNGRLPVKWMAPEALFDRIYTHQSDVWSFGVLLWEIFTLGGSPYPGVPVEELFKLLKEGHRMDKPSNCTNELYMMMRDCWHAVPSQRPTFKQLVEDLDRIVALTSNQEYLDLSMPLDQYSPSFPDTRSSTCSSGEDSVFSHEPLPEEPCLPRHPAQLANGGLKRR
# Summary of the method: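 Cell-free recombinant kinase with fluorescent substrate, product separated by electrophoretic mobility shift; read 1 hour after dosing, loss of signal relative to DMSO. Initial screen in duplicate at 25 uM, actives followed in concentration series.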
# [4] = target: human Matrix Metalloproteinase-1 (MMP1), MMP1 (gene 4312) (UniProt P03956); assay: NVS_ENZ_hMMP1: NovaScreen (NVS) Enzymatic Assay for human Matrix Metalloproteinase-1 (MMP1) (AID 2283181)
# Chain of human Matrix Metalloproteinase-1 (MMP1), MMP1 (gene 4312) (P03956 whole entry, looked up): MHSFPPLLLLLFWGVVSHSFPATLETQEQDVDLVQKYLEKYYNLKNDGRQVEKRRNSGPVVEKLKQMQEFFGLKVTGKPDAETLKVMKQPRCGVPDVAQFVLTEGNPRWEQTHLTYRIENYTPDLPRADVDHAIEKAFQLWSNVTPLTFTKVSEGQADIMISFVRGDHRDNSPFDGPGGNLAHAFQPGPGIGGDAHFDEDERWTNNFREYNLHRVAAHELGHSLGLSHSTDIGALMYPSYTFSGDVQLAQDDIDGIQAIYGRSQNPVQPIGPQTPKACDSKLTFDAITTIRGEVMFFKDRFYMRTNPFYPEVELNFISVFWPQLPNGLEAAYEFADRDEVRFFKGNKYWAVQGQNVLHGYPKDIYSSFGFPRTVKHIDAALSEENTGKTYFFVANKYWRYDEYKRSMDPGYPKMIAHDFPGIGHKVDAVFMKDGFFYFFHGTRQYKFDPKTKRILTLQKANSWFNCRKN
# Summary of the method: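 Cell-free fluorescent substrate assay of human MMP1, read after 1 h. A single 25 uM duplicate screen was followed by concentration series to a maximum of 50 uM for actives meeting threshold; inhibition analysed against DMSO baseline.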
# [5] = target: human p21 Activated Kinase 4 (PAK4), PAK4 (gene 10298) (UniProt O96013); assay: NVS_ENZ_hPAK4: NovaScreen (NVS) Enzymatic Assay for human p21 Activated Kinase 4 (PAK4) (AID 2283189)
# Summary of the method: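 Extracted PAK4 enzyme activity read by fluorescence with mobility-shift separation 1 h after chemical addition. Duplicate single-concentration screen at 25 uM, DMSO as negative control.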
# [6] = target: human Phosphatase and Tensin Homolog (PTEN), PTEN (gene 5728) (UniProt P60484); assay: NVS_ENZ_hPTEN: NovaScreen (NVS) Enzymatic Assay for human Phosphatase and Tensin Homolog (PTEN) (AID 2283203)
# Summary of the method: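 Loss of fluorescent product signal after mobility-shift separation reports PTEN activity, recombinant human enzyme, 1 h after compound addition. Single 25 uM duplicate screen, then concentration-response on actives; DMSO baseline.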
# [7] = target: human Protein Tyrosine Phosphatase Non-receptor Type 2 (PTPN2), PTPN2 (gene 5771) (UniProt P17706); assay: NVS_ENZ_hPTPN2: NovaScreen (NVS) Enzymatic Assay for human Protein Tyrosine Phosphatase Non-receptor Type 2 (PTPN2) (AID 2283207)
# Chain of human Protein Tyrosine Phosphatase Non-receptor Type 2 (PTPN2), PTPN2 (gene 5771) (P17706 whole entry, looked up): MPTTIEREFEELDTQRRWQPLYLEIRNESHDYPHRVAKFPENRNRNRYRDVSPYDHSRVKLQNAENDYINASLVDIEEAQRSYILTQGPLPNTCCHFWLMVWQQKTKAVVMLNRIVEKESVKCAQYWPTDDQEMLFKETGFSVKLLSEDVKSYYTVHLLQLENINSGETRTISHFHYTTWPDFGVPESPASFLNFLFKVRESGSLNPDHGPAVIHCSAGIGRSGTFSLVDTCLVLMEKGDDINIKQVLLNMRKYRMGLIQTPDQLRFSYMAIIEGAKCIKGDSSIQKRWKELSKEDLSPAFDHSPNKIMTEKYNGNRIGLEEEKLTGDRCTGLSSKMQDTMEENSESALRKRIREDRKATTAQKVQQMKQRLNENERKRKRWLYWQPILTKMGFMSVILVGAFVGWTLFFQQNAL
# Summary of the method: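 Activity measured as fluorescence after mobility-shift separation of substrate and product, 1 h after compound. Duplicate single-point 25 uM primary testing, concentration series for actives; inhibition scored as signal loss relative to DMSO baseline.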
# [8] = target: human Raf-1 Proto-Oncogene, serine/threonine Kinase (RAF1), RAF1 (gene 5894) (UniProt P04049); assay: NVS_ENZ_hRAF1: NovaScreen (NVS) Enzymatic Assay for human Raf-1 Proto-Oncogene, serine/threonine Kinase (RAF1) (AID 2283216)
# Chain of human Raf-1 Proto-Oncogene, serine/threonine Kinase (RAF1), RAF1 (gene 5894) (P04049 whole entry, looked up): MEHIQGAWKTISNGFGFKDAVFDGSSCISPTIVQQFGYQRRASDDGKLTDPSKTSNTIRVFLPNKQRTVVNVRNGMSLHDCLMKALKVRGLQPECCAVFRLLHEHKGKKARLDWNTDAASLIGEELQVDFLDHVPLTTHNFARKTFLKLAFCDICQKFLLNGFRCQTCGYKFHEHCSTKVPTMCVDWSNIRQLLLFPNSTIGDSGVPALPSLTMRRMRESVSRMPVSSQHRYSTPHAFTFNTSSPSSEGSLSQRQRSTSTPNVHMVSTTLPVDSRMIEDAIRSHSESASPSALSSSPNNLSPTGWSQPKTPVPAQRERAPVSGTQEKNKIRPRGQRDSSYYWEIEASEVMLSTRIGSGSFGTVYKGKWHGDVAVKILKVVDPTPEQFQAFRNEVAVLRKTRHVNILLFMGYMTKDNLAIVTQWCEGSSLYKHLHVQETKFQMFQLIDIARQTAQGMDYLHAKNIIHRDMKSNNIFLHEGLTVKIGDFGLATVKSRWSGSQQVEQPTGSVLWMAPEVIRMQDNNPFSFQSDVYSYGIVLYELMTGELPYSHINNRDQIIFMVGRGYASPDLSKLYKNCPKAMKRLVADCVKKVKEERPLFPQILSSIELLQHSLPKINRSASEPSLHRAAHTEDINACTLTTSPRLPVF
# Summary of the method: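 Single-point screening at 25 uM (duplicate), followed by singleton concentration-response to 50 uM maximum for chemicals exceeding threshold. Enzyme activity from fluorescent substrate-product mobility-shift separation after 1 h, relative to DMSO.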
# [9] = target: human Tyrosine Protein Kinase Receptor Tie-2 (Tie2), TEK (gene 7010) (UniProt Q02763); assay: NVS_ENZ_hTie2: NovaScreen (NVS) Enzymatic Assay for human Tyrosine Protein Kinase Receptor Tie-2 (Tie2) (AID 2283225)
# Chain of human Tyrosine Protein Kinase Receptor Tie-2 (Tie2), TEK (gene 7010) (Q02763 whole entry, looked up): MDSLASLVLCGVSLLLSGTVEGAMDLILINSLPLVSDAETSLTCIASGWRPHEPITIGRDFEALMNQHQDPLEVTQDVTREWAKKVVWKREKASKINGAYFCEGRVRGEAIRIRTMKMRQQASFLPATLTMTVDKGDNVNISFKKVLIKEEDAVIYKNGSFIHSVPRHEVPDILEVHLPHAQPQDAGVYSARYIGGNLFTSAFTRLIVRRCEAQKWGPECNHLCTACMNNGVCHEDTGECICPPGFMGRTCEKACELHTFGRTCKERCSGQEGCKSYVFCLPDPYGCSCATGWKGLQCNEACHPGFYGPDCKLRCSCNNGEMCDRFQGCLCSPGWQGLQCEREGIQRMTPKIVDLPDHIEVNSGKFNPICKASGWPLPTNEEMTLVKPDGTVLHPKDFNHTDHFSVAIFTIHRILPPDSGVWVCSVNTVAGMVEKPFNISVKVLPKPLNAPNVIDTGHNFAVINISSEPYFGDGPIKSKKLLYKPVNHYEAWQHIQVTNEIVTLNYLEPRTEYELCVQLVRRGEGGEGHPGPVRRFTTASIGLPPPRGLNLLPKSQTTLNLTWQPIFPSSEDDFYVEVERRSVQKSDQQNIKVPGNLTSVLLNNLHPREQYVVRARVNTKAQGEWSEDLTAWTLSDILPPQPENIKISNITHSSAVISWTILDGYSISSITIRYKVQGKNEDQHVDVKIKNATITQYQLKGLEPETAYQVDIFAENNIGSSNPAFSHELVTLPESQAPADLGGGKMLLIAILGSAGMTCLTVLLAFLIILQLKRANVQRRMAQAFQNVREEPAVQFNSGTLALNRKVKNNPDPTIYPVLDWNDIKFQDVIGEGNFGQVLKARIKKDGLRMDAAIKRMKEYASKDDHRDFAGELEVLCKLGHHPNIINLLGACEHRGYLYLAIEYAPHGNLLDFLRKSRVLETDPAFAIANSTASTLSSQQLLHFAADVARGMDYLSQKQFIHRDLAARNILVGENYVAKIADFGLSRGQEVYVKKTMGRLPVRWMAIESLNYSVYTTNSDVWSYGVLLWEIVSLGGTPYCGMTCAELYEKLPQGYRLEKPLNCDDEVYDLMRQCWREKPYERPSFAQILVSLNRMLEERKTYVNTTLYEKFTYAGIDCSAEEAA
# Summary of the method: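 Substrate and product were separated by mobility shift and detected by fluorescence after a 1-hour reaction with recombinant Tie2. Chemicals passing a 25 uM single-point screen were titrated to a maximum of 50 uM. Results were normalized to DMSO baseline.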
# [10] = test system: rat Monoamine Oxidase, MAO-A, Central (MAOAC), gene 29253; assay: NVS_ENZ_rMAOAC: NovaScreen (NVS) Enzymatic Assay for rat Monoamine Oxidase, MAO-A, Central (MAOAC) (AID 2283243);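 note: potency refers to inhibition seen as signal drop below DMSO baseline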
# Summary of the method: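 Enzyme from rat brain, cell-free radiodetection format. Counts taken at 1.5 h; activity fitted against DMSO baseline, loss of signal marking inhibition. Confirmatory concentration series followed the 25 uM duplicate screen.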
# [11] = target: Protein deacetylase HDAC6 (Homo sapiens) (UniProt Q9UBN7); assay: NVS_ENZ_hHDAC6: NovaScreen (NVS) Enzymatic Assay for human Histone Deacetylase 6 (HDAC6) (AID 2283164)
# Chain of Protein deacetylase HDAC6 (Homo sapiens) (Q9UBN7 whole entry, looked up): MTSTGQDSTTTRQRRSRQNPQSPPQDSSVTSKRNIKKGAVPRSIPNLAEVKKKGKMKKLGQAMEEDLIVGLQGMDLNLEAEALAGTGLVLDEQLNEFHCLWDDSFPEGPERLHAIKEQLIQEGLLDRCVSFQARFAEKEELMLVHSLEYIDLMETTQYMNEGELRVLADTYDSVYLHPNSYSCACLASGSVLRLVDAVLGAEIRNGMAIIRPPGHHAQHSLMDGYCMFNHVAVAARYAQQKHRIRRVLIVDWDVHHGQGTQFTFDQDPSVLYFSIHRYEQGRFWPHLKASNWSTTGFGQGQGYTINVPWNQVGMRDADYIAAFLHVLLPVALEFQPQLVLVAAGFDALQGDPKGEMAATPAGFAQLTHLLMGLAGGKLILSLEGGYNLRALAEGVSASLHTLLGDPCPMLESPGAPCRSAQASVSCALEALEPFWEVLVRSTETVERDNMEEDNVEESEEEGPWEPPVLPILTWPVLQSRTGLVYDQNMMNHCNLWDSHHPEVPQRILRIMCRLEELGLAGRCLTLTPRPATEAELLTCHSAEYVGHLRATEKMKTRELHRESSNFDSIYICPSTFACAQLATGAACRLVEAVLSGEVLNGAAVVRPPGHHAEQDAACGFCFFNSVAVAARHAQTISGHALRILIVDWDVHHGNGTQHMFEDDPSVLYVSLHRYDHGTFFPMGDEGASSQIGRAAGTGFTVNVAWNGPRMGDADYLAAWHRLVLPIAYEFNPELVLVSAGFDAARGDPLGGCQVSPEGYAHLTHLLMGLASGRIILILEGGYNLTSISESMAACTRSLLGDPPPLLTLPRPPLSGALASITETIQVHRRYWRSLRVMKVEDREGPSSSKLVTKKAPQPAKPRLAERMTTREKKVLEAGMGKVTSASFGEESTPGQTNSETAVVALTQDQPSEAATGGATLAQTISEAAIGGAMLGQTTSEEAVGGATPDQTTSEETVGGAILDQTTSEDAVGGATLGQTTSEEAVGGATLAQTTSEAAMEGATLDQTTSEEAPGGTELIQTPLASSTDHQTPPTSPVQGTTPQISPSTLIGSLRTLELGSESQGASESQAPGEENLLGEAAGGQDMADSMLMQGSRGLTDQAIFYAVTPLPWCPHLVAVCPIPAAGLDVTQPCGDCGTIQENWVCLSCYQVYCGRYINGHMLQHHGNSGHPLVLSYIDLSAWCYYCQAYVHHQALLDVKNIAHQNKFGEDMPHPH
# Summary of the method: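 Concentration-response runs up to 50 uM followed a duplicate 25 uM single-point screen. Deacetylase activity of recombinant human HDAC6 read by fluorescence after 1 h, with mobility-shift separation of substrate and product; DMSO as baseline.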
# [12] = target: human Mitogen-Activated Protein Kinase 1 (MAPK 1), MAPK1 (gene 5594) (UniProt P28482); assay: NVS_ENZ_hMAPK1: NovaScreen (NVS) Enzymatic Assay for human Mitogen-Activated Protein Kinase 1 (MAPK 1) (AID 2283175)
# Chain of human Mitogen-Activated Protein Kinase 1 (MAPK 1), MAPK1 (gene 5594) (P28482 whole entry, looked up): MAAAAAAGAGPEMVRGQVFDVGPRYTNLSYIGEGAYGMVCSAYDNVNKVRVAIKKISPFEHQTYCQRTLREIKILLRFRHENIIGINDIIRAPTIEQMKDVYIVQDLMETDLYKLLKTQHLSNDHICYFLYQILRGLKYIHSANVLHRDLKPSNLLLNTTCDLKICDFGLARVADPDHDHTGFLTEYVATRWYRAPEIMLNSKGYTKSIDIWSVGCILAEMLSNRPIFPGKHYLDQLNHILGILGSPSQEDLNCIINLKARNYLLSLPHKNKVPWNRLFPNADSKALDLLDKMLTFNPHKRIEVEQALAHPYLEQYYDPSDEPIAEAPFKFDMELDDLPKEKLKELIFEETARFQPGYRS
# Summary of the method: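 Cell-free recombinant human MAPK1 enzymatic assay, fluorescence/electrophoretic mobility shift read at 1 h; loss of signal vs DMSO. Primary screen in duplicate at 25 uM; actives (e.g. ≥30% inhibition) run as concentration-response up to 50 uM.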
# [13] = target: bovine Gamma-Aminobutyric Acid Type A Receptor BDZ, alpha 1 site (GABARa1), GABRA1 (gene 780973) (UniProt P08219); assay: NVS_LGIC_bGABARa1: NovaScreen (NVS) Ligand-Gated Ion Channel Assay for bovine Gamma-Aminobutyric Acid Type A Receptor BDZ, alpha 1 site (GABARa1) (AID 2283321)
# Summary of the method: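 Bovine cortex membrane preparation, benzodiazepine site on GABA-A alpha1; specific radioligand displacement read after 0.75 h by filtration and scintillation. Screen at 25 uM, then singleton titrations up to 50 uM; DMSO baseline.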
# [14] = target: rat Acetylcholinesterase (AChE), Ache (gene 83817) (UniProt P37136); assay: NVS_ENZ_rAChE: NovaScreen (NVS) Enzymatic Assay for rat Acetylcholinesterase (AChE) (AID 2283233)
# Summary of the method: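 Compounds first screened at 25 uM in duplicate, then those passing threshold tested in concentration series up to 50 uM, against AChE from rat brain membranes. Enzyme activity read by absorbance at 0.33 h; inhibition scored versus DMSO.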
# [15] = test system: rat Monoamine Oxidase, MAO-A, Peripheral (MAOAP), gene 29253; assay: NVS_ENZ_rMAOAP: NovaScreen (NVS) Enzymatic Assay for rat Monoamine Oxidase, MAO-A, Peripheral (MAOAP) (AID 2283237)
# Summary of the method: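 Scintillation counting tracked MAO-A activity in a cell-free rat liver mitochondrial membrane prep, read 1.17 hours after compound addition. Single-point duplicate testing at 25 uM preceded concentration-response follow-up; activity was fitted relative to DMSO.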
# [16] = target: rat Monoamine Oxidase, MAO-B, Peripheral (MAOBP), Maob (gene 25750) (UniProt P19643); assay: NVS_ENZ_rMAOBP: NovaScreen (NVS) Enzymatic Assay for rat Monoamine Oxidase, MAO-B, Peripheral (MAOBP) (AID 2283242)
# [17] = target: human MET Proto-Oncogene, Receptor Tyrosine Kinase (MET), MET (gene 4233) (UniProt P08581); assay: NVS_ENZ_hMet: NovaScreen (NVS) Enzymatic Assay for human MET Proto-Oncogene, Receptor Tyrosine Kinase (MET) (AID 2283180)
# Summary of the method: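 Hits from a 25 uM duplicate screen were retested in concentration series up to 50 uM. Enzyme activity was measured by fluorescence after electrophoretic separation of product from substrate, 1 h after compound addition, relative to DMSO.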
# [18] = target: human Protein Tyrosine Phosphatase Receptor Type C (PTPRC), PTPRC (gene 5788) (UniProt P08575); assay: NVS_ENZ_hPTPRC: NovaScreen (NVS) Enzymatic Assay for human Protein Tyrosine Phosphatase Receptor Type C (PTPRC) (AID 2283212)
# Summary of the method: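 Absorbance-based phosphatase activity of human PTPRC protein extracted from yeast was measured 1 h post-dosing. Compounds first tested at 25 uM in duplicate, then those passing threshold in singleton concentration series to 50 uM.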
structure (smiles),measurement,setting,value
CC[C@@H]1C[C@H](N(Cc2cc(C(F)(F)F)cc(C(F)(F)F)c2)C(C)=O)c2cc(C(F)(F)F)ccc2N1C(=O)OC(C)C,outcome,[1],inactive
same,outcome,[2],inactive
FC(F)(F)C(F)(F)C(F)(F)C(F)(F)C(F)(F)C(F)(F)CCI,outcome,[3],inactive
same,outcome,[4],inactive
same,outcome,[5],inactive
same,outcome,[6],inactive
same,outcome,[7],inactive
same,outcome,[8],inactive
same,outcome,[9],inactive
O=C(O)c1cc(N=Nc2ccc(S(=O)(=O)Nc3ccccn3)cc2)ccc1O,outcome,[3],inactive
same,outcome,[7],inactive
same,outcome,[8],inactive
same,outcome,[9],inactive
same,outcome,[10],inactive
O=C(O)c1ccccc1,outcome,[3],inactive
CCCc1cc(=O)[nH]c(=S)[nH]1,outcome,[11],inactive
same,outcome,[12],inactive
c1cc(-c2ccncc2)ccn1,outcome,[3],inactive
CC(C)(O)c1ccc(CNC(=O)c2cccnc2Oc2ccc(F)cc2)cc1,outcome,[3],inactive
COc1ccc2sc(C(=O)Nc3nnn[nH]3)c(OC(C)C)c2c1,outcome,[3],inactive
same,outcome,[4],inactive
same,outcome,[5],inactive
same,AC50,[8],25 µM (active)
same,outcome,[9],inactive
On1ccccc1=S,outcome,[11],inactive
CC[C@H](C)[C@@H](C(=O)O)n1sc2ccccc2c1=O,outcome,[3],inactive
same,outcome,[13],inactive
CCCCCCC(=O)O,outcome,[3],inactive
same,outcome,[11],inactive
CC(C)(C)CC(C)(C)c1ccc(O)c(-n2nc3ccccc3n2)c1,outcome,[3],inactive
CN1CCN(Cc2cc(-c3ccc4[nH]c(=O)oc4c3)co2)[C@@H](c2ccc(F)cc2)C1,AC50,[4],10.5 µM (active)
same,outcome,[14],inactive
same,AC50,[15],18.2 µM (active)
same,AC50,[16],10.1 µM (active)
same,AC50,[10],22 µM (active)
CC(=O)NC1(c2cccc(F)c2)CCN(CC[C@@]2(c3ccc(Cl)c(Cl)c3)CN(c3ccccc3)C(=O)CO2)CC1,outcome,[4],inactive
CC(=O)OC1CC(C)OC(C)O1 (stereo not given),outcome,[4],inactive
CCCOC(=O)c1cc(O)c(O)c(O)c1,AC50,[4],16.1 µM (active)
Nc1ccccc1N,AC50,[17],32.2 µM (active)
same,AC50,[18],7.6 µM (active)
COc1ccc([N+](=O)[O-])cc1N,AC50,[4],10.8 µM (active)
CC(CO)OC(C)CO (stereo not given) (tested in a mixture with another compound),outcome,[11],inactive
same,outcome,[9],inactive
CCCCCCCCCCCCCCOS(=O)(=O)O,outcome,[4],inactive
same,AC50,[18],24.2 µM (active)
